# Measured values taken from the supplement of paper PMC10037445.
# In all, about 2,900 compounds were measured (“NF-kB SEAP reporter activity, fold change vs agonist alone”: median about 0.99, highest 2% from about 2.6 on). This is one part of a sample in which the highest values are shown more often than they occur.
# Key:
# RAW-Dual [1] = assay: NF-kB SEAP reporter activity, fold change vs agonist alone; cytotoxicity flag (confluency mask): not cytotoxic; higher = enhanced NF-kB activity
# Method in brief: (§1)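 Library stock was pin-tooled at 50 nL into 384-well plates of RAW-Dual macrophages (50,000 cells/well, DMEM), followed 1 h later by a PRR agonist, and the cells were kept at 37 °C, 5% CO2. Supernatant collected after 20 hours was read for IRF by QuantiLuc luminescence and for NF-κB by QuantiBlue absorbance at 620 nm. Reporter activity is fold change over agonist-alone wells, and a well counted as cytotoxic when its IncuCyte confluency was below 70% of agonist controls in both mask sets.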
# RAW-Dual [2] = assay: NF-kB SEAP reporter activity, fold change vs agonist alone; higher = enhanced NF-kB activity; details: cytotoxicity flag (confluency mask): not cytotoxic
# Method in brief: as §1
# [3] = agonist: ODN 1826 (TLR9) 0.5 ug/mL
# [4] = agonist: Pam2CSK4 (TLR2/6) 0.1 ug/mL
# [5] = agonist: Pam3CSK4 (TLR2/1) 0.1 ug/mL
# [6] = library stock concentration (final ~1000-fold dilution): 10 mM, agonist: Imiquimod (TLR7) […]
# [7] = library stock concentration (final ~1000-fold dilution): 10 mM, agonist: MPLA (TLR4) […]
smiles,measurement,setting,value
COC(=O)NC(C(=O)NC(Cc1ccccc1)C(O)CN(Cc1ccc(-c2ccccn2)cc1)NC(=O)C(NC(=O)OC)C(C)(C)C)C(C)(C)C (stereo unspecified) (library stock concentration (final ~1000-fold dilution): 10 mM),NF-kB SEAP reporter activity,RAW-Dual [1]; agonist: LPS (TLR4) 0.1 ug/mL,1.03
same,NF-kB SEAP reporter activity,RAW-Dual [1]; [3],1.02
same,NF-kB SEAP reporter activity,RAW-Dual [1]; [4],1.11
same,NF-kB SEAP reporter activity,RAW-Dual [1]; [5],0.79
CC(C)CC(NC(=O)C(Cc1ccccc1)CC(O)C(Cc1ccccc1)NC(=O)OC(C)(C)C)C(=O)NC(Cc1ccccc1)C(N)=O (stereo unspecified) (library stock concentration (final ~1000-fold dilution): 10 mM),NF-kB SEAP reporter activity,RAW-Dual [1]; agonist: LPS (TLR4) 0.1 ug/mL,1.25
same,NF-kB SEAP reporter activity,RAW-Dual [1]; [3],0.998
same,NF-kB SEAP reporter activity,RAW-Dual [1]; [4],0.929
same,NF-kB SEAP reporter activity,RAW-Dual [1]; [5],0.958
CC(C)CC(NC(=O)C(Cc1ccccc1)CC(O)C(Cc1ccccc1)NC(=O)OC(C)(C)C)C(=O)NC(Cc1ccccc1)C(N)=O (stereo unspecified),NF-kB SEAP reporter activity,RAW-Dual [2]; [6],0.843
same,NF-kB SEAP reporter activity,RAW-Dual [2]; [7],1.02
COC(=O)NC(C(=O)NC(Cc1ccccc1)C(O)CN(Cc1ccc(-c2ccccn2)cc1)NC(=O)C(NC(=O)OC)C(C)(C)C)C(C)(C)C.O=S(=O)(O)O (stereo unspecified),NF-kB SEAP reporter activity,RAW-Dual [2]; [6],2.01
same,NF-kB SEAP reporter activity,RAW-Dual [2]; [7],1.56
COC(=O)NC(C(=O)NC(Cc1ccccc1)C(O)CN(Cc1ccc(-c2ccccn2)cc1)NC(=O)C(NC(=O)OC)C(C)(C)C)C(C)(C)C (stereo unspecified),NF-kB SEAP reporter activity,RAW-Dual [2]; [7],0.961
COC(=O)NC(C(=O)NC(Cc1ccccc1)C(O)CN(Cc1ccc(-c2ccccn2)cc1)NC(=O)C(NC(=O)OC)C(C)(C)C)C(C)(C)C.O=S(=O)(O)O (stereo unspecified) (library stock concentration (final ~1000-fold dilution): 10 mM),NF-kB SEAP reporter activity,RAW-Dual [1]; agonist: LPS (TLR4) 0.1 ug/mL,1.54
same,NF-kB SEAP reporter activity,RAW-Dual [1]; [3],2.67
same,NF-kB SEAP reporter activity,RAW-Dual [1]; [4],1.47
same,NF-kB SEAP reporter activity,RAW-Dual [1]; [5],1.68
CC(C)C1=CC2=CCC3C(C)(C(=O)O)CCCC3(C)C2CC1 (stereo unspecified),NF-kB SEAP reporter activity,RAW-Dual [2]; [7],1.07
CC(C)C1=CC2=CCC3C(C)(C(=O)O)CCCC3(C)C2CC1 (stereo unspecified) (library stock concentration (final ~1000-fold dilution): 10 mM),NF-kB SEAP reporter activity,RAW-Dual [1]; agonist: LPS (TLR4) 0.1 ug/mL,0.876
same,NF-kB SEAP reporter activity,RAW-Dual [1]; [3],0.965
same,NF-kB SEAP reporter activity,RAW-Dual [1]; [4],1.03
same,NF-kB SEAP reporter activity,RAW-Dual [1]; [5],0.83
CC(C)CC(=O)NC(C(=O)NC(C(=O)NC(CC(C)C)C(O)CC(=O)NC(C)C(=O)NC(CC(C)C)C(O)CC(=O)O)C(C)C)C(C)C (stereo unspecified),NF-kB SEAP reporter activity,RAW-Dual [2]; [6],1.01
same,NF-kB SEAP reporter activity,RAW-Dual [2]; [7],1
CC(C)CC(=O)NC(C(=O)NC(C(=O)NC(CC(C)C)C(O)CC(=O)NC(C)C(=O)NC(CC(C)C)C(O)CC(=O)O)C(C)C)C(C)C (stereo unspecified) (library stock concentration (final ~1000-fold dilution): 10 mM),NF-kB SEAP reporter activity,RAW-Dual [1]; agonist: LPS (TLR4) 0.1 ug/mL,0.983
same,NF-kB SEAP reporter activity,RAW-Dual [1]; [3],0.596
same,NF-kB SEAP reporter activity,RAW-Dual [1]; [4],1
same,NF-kB SEAP reporter activity,RAW-Dual [1]; [5],0.967
CCOCc1nc2c(N)nc3ccccc3c2n1CC(C)(C)O (library stock concentration (final ~1000-fold dilution): 3.2 mM),NF-kB SEAP reporter activity,RAW-Dual [1]; agonist: LPS (TLR4) 0.1 ug/mL,3.55
same,NF-kB SEAP reporter activity,RAW-Dual [1]; [3],1.69
same,NF-kB SEAP reporter activity,RAW-Dual [1]; [4],0.415
same,NF-kB SEAP reporter activity,RAW-Dual [1]; [5],0.673
CCOCc1nc2c(N)nc3ccccc3c2n1CC(C)(C)O,NF-kB SEAP reporter activity,"RAW-Dual [2]; library stock concentration (final ~1000-fold dilution): 3.2 mM, agonist: Imiquimod (TLR7) […]",1.27
same,NF-kB SEAP reporter activity,"RAW-Dual [2]; library stock concentration (final ~1000-fold dilution): 3.2 mM, agonist: MPLA (TLR4) […]",2.17
CC(=O)NC1C(NC(=N)N)C=C(C(=O)O)OC1C(O)C(O)CO (stereo unspecified),NF-kB SEAP reporter activity,"RAW-Dual [2]; library stock concentration (final ~1000-fold dilution): 10 mM water, agonist: Imiquimod (TLR7) […]",0.917
same,NF-kB SEAP reporter activity,"RAW-Dual [2]; library stock concentration (final ~1000-fold dilution): 10 mM water, agonist: MPLA (TLR4) […]",1.03
